Measurements: ChEMBL document CHEMBL4513135, “CO-ADD screening of IQOG CSIS (Spain) compounds”
“And” between values parts separate entries of the source, which are not always exact repeats. Equal values may be shown once. Results with a measured potency or affinity are listed apart.

Assays:
[1] = test system: Staphylococcus aureus; conditions: Concentration 32 ug.mL-1, ASSAY_TEST Inhibition of Bacterial Growth, detection method Absorption (OD600), MEDIA CAMHB, plate type 384well, NBS, CORNING #3640, time 18 hr
[2] = test system: Escherichia coli; conditions: Concentration 32 ug.mL-1, ASSAY_TEST Inhibition of Bacterial Growth, detection method Absorption (OD600), MEDIA CAMHB, plate type 384well, NBS, CORNING #3640, time 18 hr

CCCC(C)NNC(=O)Cc1c[nH]c2ccccc12 (stereo not drawn)
Inhibition [1]: 1.02%
Inhibition [2]: -9.25%

Cc1ccc(-c2c(C#N)c(N)nc3c2S(=O)(=O)OC3(C)C)cc1
Inhibition [1]: 9.98%
Inhibition [2]: 6.38%

COc1cccc(C=C2N=C(c3ccccc3)OC2=O)c1OC(C)=O
Inhibition [1]: 5.66%
Inhibition [2]: 4.51%

C#CCNc1nc(NC2CCN(Cc3ccccc3)CC2)c(C#N)cc1C#N.Cl
Inhibition [1]: -1.55%
Inhibition [2]: -6.24%

Cl.Nc1c2c(nc3c1C(c1c(Cl)cccc1Cl)c1ccc4ccccc4c1O3)CCCC2 (stereo not drawn)
Inhibition [1]: -3.18%
Inhibition [2]: -2.79%

COc1cc(C2c3ccc4ccccc4c3Oc3nc4c(c(N)c32)CCCC4)ccc1O.Cl (stereo not drawn)
Inhibition [1]: -4.49%
Inhibition [2]: -1.18%

CC1CC(=O)Nc2c1c(Cl)nc1nc3c(c(N)c21)CCCC3 (stereo not drawn)
Inhibition [1]: 34.68%
Inhibition [2]: -17.09%

Cn1cc(C=O)c2ccccc21
Inhibition [1]: -0.04%
Inhibition [2]: -4.32%

CCOC(=O)C1=C(C)NC(N)=C(C#N)C1c1ccc([N+](=O)[O-])cc1 (stereo not drawn)
Inhibition [1]: 22.51%
Inhibition [2]: -7.02%

COC1=C(C#N)C(c2ccccc2)C(C=O)=C(Cl)N1 (stereo not drawn)
Inhibition [1]: 40.42%
Inhibition [2]: -6.81%

C#CCNc1ncc(C#N)c(N)n1
Inhibition [1]: 8.61%
Inhibition [2]: -16.66%

CCC(CC)NNC(=O)c1cc2ccccc2n1C
Inhibition [1]: 11.92%
Inhibition [2]: 13.68%

N#CC1(Br)C(=NBr)Oc2ccc3ccccc3c2C1c1ccccc1[N+](=O)[O-] (stereo not drawn)
Inhibition [1]: 23.03%
Inhibition [2]: -25.63%

O=C1OC(c2ccc([N+](=O)[O-])cc2)=NC1=Cc1ccccc1
Inhibition [1]: 12.67%
Inhibition [2]: 13.11%

CNCc1cc2cc(OC)ccc2n1C.Cl
Inhibition [1]: 10.42%
Inhibition [2]: -0.77%

Cn1c(C(=O)O)cc2ccccc21
Inhibition [1]: 7.02%
Inhibition [2]: 5.49%

CCOC(=O)C1=C(C)OC(N)=C(C#N)C1c1ccco1 (stereo not drawn)
Inhibition [1]: 7.79%
Inhibition [2]: -14.37%

Cc1nn(-c2ccccc2)c2ncnc(Nc3ccccc3)c12
Inhibition [1]: 6.52%
Inhibition [2]: 10.84%

CCC(Cc1ccccc1)NNC(=O)c1cc2ccccc2[nH]1 (stereo not drawn)
Inhibition [1]: -3.17%
Inhibition [2]: -1.51%

O[C@H]1CC[C@H](NCc2ccccc2)CC1
Inhibition [1]: 21.55%
Inhibition [2]: -7.34%

N#Cc1cc2c(N)n[nH]c2nc1N
Inhibition [1]: 14.97%
Inhibition [2]: 10.46%

C#CCN1CCc2nc3nc(N4CCCC4)c(C#N)cc3c(N)c2C1
Inhibition [1]: 24.32%
Inhibition [2]: -2.2%

C#CCN(C)c1cc(C)nc(C)n1
Inhibition [1]: 21.48%
Inhibition [2]: -8.55%

CCOc1nc2nc(CCc3ccccc3)ccc2c(-c2ccccc2)c1C#N
Inhibition [1]: 14.64%
Inhibition [2]: -39.9%

N#Cc1cc(C#N)c(NCCC2CCN(Cc3ccccc3)CC2)nc1N
Inhibition [1]: 49.11%
Inhibition [2]: -25.69%

Cc1ccc(CNNC(N)=O)cc1.Cl
Inhibition [1]: 4.52%
Inhibition [2]: 6.79%

Cc1ccc(/C=C(\C#N)C(=O)c2ccccc2)cc1
Inhibition [1]: 25.42%
Inhibition [2]: 15.2%

C#CCNC.O=C(O)C(=O)O
Inhibition [1]: 24.36%
Inhibition [2]: 23.06%

Br.C#CCNCc1ccccc1
Inhibition [1]: 25.93%
Inhibition [2]: 20.8%

CC1(C)OS(=O)(=O)C2=C1NC(N)=C(C#N)C2c1ccccc1 (stereo not drawn)
Inhibition [1]: 8.23%
Inhibition [2]: 10.42%

N#C/C(=C\c1ccccc1)C(=O)c1ccccc1
Inhibition [1]: 10.5%
Inhibition [2]: 8.34%

COC(=O)C(C#N)=Cc1ccccc1
Inhibition [1]: 23.27%
Inhibition [2]: 9.25%

N#CC1(Br)C(=NBr)Oc2ccc3ccccc3c2C1c1ccccc1 (stereo not drawn)
Inhibition [1]: 7.34%
Inhibition [2]: 1.03%

CCOC(=O)C1=C(C)Oc2nc3c(c(N)c2C1c1nccn1C)CCC3 (stereo not drawn)
Inhibition [1]: 6.58%
Inhibition [2]: -22.18%

N#CC1=C(N)Oc2c(ccc3ccccc23)C1c1c(Cl)cccc1Cl (stereo not drawn)
Inhibition [1]: 8.27%
Inhibition [2]: 6.46%

CC(=O)C(=Cc1ccccc1)C(=O)O[C@H]1C[C@H](C)CC[C@H]1C(C)C
Inhibition [1]: 27.78%
Inhibition [2]: 14.92%

COc1ccccc1C1C(C#N)=C(N)Oc2[nH]nc(C)c21 (stereo not drawn)
Inhibition [1]: 9.32%
Inhibition [2]: 14.43%

N#Cc1ccc(Br)cc1N
Inhibition [1]: 4.6%
Inhibition [2]: 16.76%

NC(=O)c1cc2cc(OCc3ccccc3)ccc2[nH]1
Inhibition [1]: 21.34%
Inhibition [2]: -8.75%

CC(C)(C)OC(=O)Nc1ccccn1
Inhibition [1]: 38.41%
Inhibition [2]: -0.38%

NNC(=O)Cc1c[nH]c2ccccc12
Inhibition [1]: 10.37%
Inhibition [2]: 13.76%

N#Cc1cc(C#N)c(NCCCCC2CCN(Cc3ccccc3)CC2)nc1N
Inhibition [1]: 36.38%
Inhibition [2]: -9.24%

Cc1cc(Br)cc(C)c1NC=C(C#N)C#N
Inhibition [1]: 7.73%
Inhibition [2]: 12.6%

O=C(O)n1ccc2ccccc21
Inhibition [1]: 10.57%
Inhibition [2]: 9.43%

Cl.Nc1c2c(nc3c1C(c1ccccc1)c1ccc4ccccc4c1O3)CCCC2 (stereo not drawn)
Inhibition [1]: 23.84%
Inhibition [2]: 6.79%

CCCCNNC(=O)c1cc2ccccc2[nH]1
Inhibition [1]: 0.71%
Inhibition [2]: -2.05%

Br.C#CCNCC
Inhibition [1]: 25.79%
Inhibition [2]: 18.7%

Nc1c2c(nc3ccc([N+](=O)[O-])cc13)CCCC2
Inhibition [1]: 53.1%
Inhibition [2]: 1.31%

N#Cc1c(-c2cccc([N+](=O)[O-])c2)c2ccc3ccccc3c2oc1=O
Inhibition ([2]; 32 ug/mL): -5.38% and -17.97% and -15.63%

CCOC(=O)C1=C(C)NC(N)=C(C#N)C1c1ccc(OC)cc1 (stereo not drawn)
Inhibition [1]: 20.75%
Inhibition [2]: -7.34%

COc1ccc2cc(C3C(C(C)=O)=C(C)Oc4nc5c(c(N)c43)CCC5)c(Cl)nc2c1 (stereo not drawn)
Inhibition [1]: 7.35%
Inhibition [2]: 4.4%

COc1ccc2c(c1)cc(C(=O)Nc1ccccc1)n2C
Inhibition [1]: 20.93%
Inhibition [2]: -8.29%

CN(C)c1nc(N)c(C#N)cc1C#N.Cl
Inhibition ([1]; 32 ug/mL): -10.37% and 5.36%
Inhibition ([2]; 32 ug/mL): -3.96% and -19.68%

COc1ccc(C2c3ccc4ccccc4c3OC(=NBr)C2(Br)C#N)cc1 (stereo not drawn)
Inhibition [1]: 25.41%
Inhibition [2]: -8.93%

Cc1nc(Nc2ccccc2)c2c(C)nn(-c3ccccc3)c2n1
Inhibition [1]: 15.21%
Inhibition [2]: 8.02%

COc1cc(C=NNC(=O)Cc2c[nH]c3ccccc23)ccc1O
Inhibition [1]: 8.14%
Inhibition [2]: -0.45%

COC(=O)/C(=C/c1ccc(O)cc1)NC(=O)c1ccccc1
Inhibition [1]: 4.82%
Inhibition [2]: 15.96%

COc1ccc2cc(C3C4=C(CC(C)(C)CC4=O)Oc4nc5c(c(N)c43)CCCCC5)c(Cl)nc2c1 (stereo not drawn)
Inhibition [1]: 27.31%
Inhibition [2]: 12.92%

Cl.ClCCCCCN1CCCCC1
Inhibition [1]: 7.58%
Inhibition [2]: 1.26%

N#CC1=C(N)Oc2ccc3ccccc3c2C1c1ccc(O)cc1 (stereo not drawn)
Inhibition [1]: 42.7%
Inhibition [2]: -6.77%

CCOC(=O)C1=C(C)Oc2nc3c(c(N)c2C1c1ccccc1OC)CCC3 (stereo not drawn)
Inhibition [1]: 12.13%
Inhibition [2]: 5.78%

C1CNCCNCCNCCNC1
Inhibition [1]: 30%
Inhibition [2]: 9.31%

CNC(=O)NC1(C(=O)O)CC1c1ccccc1 (stereo not drawn)
Inhibition [1]: 10.75%
Inhibition [2]: 8.23%

N#Cc1c(N)nc(Cl)c(C#N)c1-c1ccccc1
Inhibition [1]: 17.3%
Inhibition [2]: 12.56%

NC(=O)N/N=C/c1c[nH]c2ccccc12
Inhibition [1]: 3.48%
Inhibition [2]: 5.19%

C#CCN(C)c1cc(Cl)nc(N)n1
Inhibition [1]: 26.35%
Inhibition [2]: -8.33%

COc1cccc(C2C(C#N)=C(N)Oc3[nH]nc(C)c32)c1 (stereo not drawn)
Inhibition [1]: 6.27%
Inhibition [2]: 6.61%

COc1ccccc1-c1c(C#N)c(=O)oc2c1ccc1ccccc12
Inhibition [1]: 27.34%
Inhibition [2]: 19.18%

CCOC(=O)c1c(C)[nH]c(=O)c(C#N)c1-c1ccccc1
Inhibition [1]: 37.77%
Inhibition [2]: -18.87%

Cl.ClCCCN1CCCC1
Inhibition [1]: 23.18%
Inhibition [2]: 5.15%

N#Cc1c(-c2ccccc2)c2c(ccc3ccccc32)oc1=O
Inhibition [1]: 27.54%
Inhibition [2]: 15.75%

N#Cc1c(N)nc(N2CCCCC2)c(C#N)c1-c1ccccc1
Inhibition [1]: 14.68%
Inhibition [2]: -11.69%

C#CCN(C)c1nc(N)c(C#N)cc1C#N
Inhibition ([2]; 32 ug/mL): -6.57% and -4.54%

COc1nc2ccc(C)cc2cc1C=O
Inhibition [1]: 18.14%
Inhibition [2]: 18.17%

O=C(NNCCc1ccccc1)c1cc2ccccc2[nH]1
Inhibition [1]: -6.37%
Inhibition [2]: -5.83%

COc1cccc(C2c3c(ccc4ccccc34)OC(=N)C2(Br)C#N)c1 (stereo not drawn)
Inhibition ([2]; 32 ug/mL): -22.74% and -4.85%

COc1ccccc1C1c2c(ccc3ccccc23)OC(=N)C1(Br)C#N (stereo not drawn)
Inhibition [1]: 32.97%
Inhibition [2]: -9.16%

N#Cc1c(N)nc(S)c(C#N)c1-c1ccccc1
Inhibition [1]: 14.03%
Inhibition [2]: 9.92%

O=C(NCc1ccccc1)c1cc2ccccc2[nH]1
Inhibition [1]: 5.56%
Inhibition [2]: 8.05%

c1ccc(COc2ccc3[nH]ccc3c2)cc1
Inhibition [1]: 4.67%
Inhibition [2]: 3.23%

COc1ccc(C2C(C#N)=C(N)Oc3c2ccc2ccccc32)cc1OC (stereo not drawn)
Inhibition [2]: -16.13%
